Here are results for 39 molecules from PubChem BioAssay (Tox21).

Several values for one entry are separate records, joined by “and”; a condition that tells them apart may be missing. Equal values may be shown once. Inconclusive results are not listed. Entries that show only a call come without a potency. More than one record can exist for a structure, and the calls need not agree. Unmarked numbers belong to inactive results. Activity calls are given as the source filed them. Calls follow the shape of the dose curve; as a rule, active = well fitted inhibition curve with a large enough effect in the signal ratio in the repeat runs (not every such curve was filed as active); inconclusive = weak or mixed curves; inactive = flat fitted curve, though single readings scatter; the % refers to the signal ratio.
Potency is read from the fitted curve at half-maximal effect.

The test deals with Progesterone receptor (Homo sapiens) (UniProt P06401). Briefly: qHTS assay to identify small molecule antagonists of the progesterone receptor (PR) signaling pathway (AID 1346795). Particulars: PR-UAS-bla HEK293T, beta-lactamase FRET ratio, 16 h; series mostly up to 92.4 µM. The text has this: National Center for Advancing Translational Sciences [NCATS]
Progesterone receptor (Homo sapiens), sequence (P06401 whole entry, looked up): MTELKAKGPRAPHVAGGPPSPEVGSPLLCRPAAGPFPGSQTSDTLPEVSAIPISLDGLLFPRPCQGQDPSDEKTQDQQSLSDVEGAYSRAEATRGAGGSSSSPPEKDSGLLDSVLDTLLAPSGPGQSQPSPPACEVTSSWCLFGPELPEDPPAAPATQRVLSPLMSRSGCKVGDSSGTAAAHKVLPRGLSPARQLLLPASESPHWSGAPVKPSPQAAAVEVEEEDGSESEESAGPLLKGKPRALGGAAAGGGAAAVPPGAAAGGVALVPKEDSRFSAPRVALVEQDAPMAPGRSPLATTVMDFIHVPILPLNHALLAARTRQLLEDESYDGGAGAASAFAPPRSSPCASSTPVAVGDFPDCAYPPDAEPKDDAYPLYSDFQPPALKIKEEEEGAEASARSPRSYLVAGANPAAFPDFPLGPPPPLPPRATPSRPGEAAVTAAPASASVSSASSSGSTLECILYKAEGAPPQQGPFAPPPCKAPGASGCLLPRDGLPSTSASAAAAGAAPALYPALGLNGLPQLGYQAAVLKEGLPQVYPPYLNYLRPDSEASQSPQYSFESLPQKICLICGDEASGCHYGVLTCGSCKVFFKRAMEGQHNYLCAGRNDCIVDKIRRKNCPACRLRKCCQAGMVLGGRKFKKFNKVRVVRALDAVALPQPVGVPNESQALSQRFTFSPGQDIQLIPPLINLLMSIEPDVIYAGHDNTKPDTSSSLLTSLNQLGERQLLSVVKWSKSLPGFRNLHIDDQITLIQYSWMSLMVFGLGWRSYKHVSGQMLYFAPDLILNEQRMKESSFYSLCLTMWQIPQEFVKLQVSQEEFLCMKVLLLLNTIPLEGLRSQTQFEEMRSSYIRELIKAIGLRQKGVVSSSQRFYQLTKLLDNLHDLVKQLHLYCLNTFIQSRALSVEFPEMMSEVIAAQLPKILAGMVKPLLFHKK
NIH Chemical Genomics Center [NCGC]
U.S. Environmental Protection Agency [EPA]
National Institutes of Environmental Health Sciences [NIEHS]
National Toxicology Program [NTP]
U.S. Food and Drug Administration [FDA]
Progesterone receptor (PR), a nuclear hormone receptor, plays an important role in development, metabolic homeostasis and reproduction. […] Endocrine disrupting chemicals (EDCs) and their interactions with steroid hormone receptors like PR causes disruption of normal endocrine function. To identify the compounds that inhibit PR signaling, a PR-UAS-bla GripTite cell line i.e. PR-UAS-bla HEK293T (Invitrogen, Carlsbad, CA, USA) containing a beta-lactamase reporter gene under the control of an Upstream Activator Sequence (UAS) was used to screen Tox21 10K compound library.
Tox21 Assay Protocol Summary:
PR-UAS-bla HEK293T cells were dispensed at 3,000 cells/4 uL of assay medium containing 2% charcoal stripped FBS per well into black wall/clear-bottom 1536-well plates using a Multidrop Combi (ThermoFisher Scientific, Waltham, MA) dispenser. After the assay plates were incubated at a 37C and 5% CO2 for 6 hr, 23 nL of compounds dissolved in DMSO, positive controls or DMSO only was transferred to the assay plate by a Pintool station (Kalypsys, San Diego, CA), followed by addition of 1 uL (1nM as final concentration) of Promegestone (R5020) in assay medium using a BioRAPTR FRD (Flying Reagent Dispenser, Aurora Discovery, San Diego, CA). The plates were incubated at 37C and 5% CO2 for 16 hr. Then 1 uL of LiveBLAzer B/G FRET substrate was added using a FRD. After the plates were incubated at room temperature for 2 hours, fluorescence intensity was measured by an Envision plate reader (PerkinElmer, Shelton, CT).
As for `C/C=C1/CC2C=CC1C2` (stereo not given), the Potency entry is “inactive”.
The same measure, in the same setting: the result for `CCCCCC(N)=O` reads “inactive”; that for `Nc1ccccc1[N+](=O)[O-]`, “inactive”.
The same measure, in the same setting: for `CC1CCC2CC1C2(C)C` (stereo not given) the value was “inactive”; for `Cc1cnc(C(=O)NCCc2ccc(S(=O)(=O)NC(=O)NC3CCCCC3)cc2)cn1`, “inactive”; for `O=C1CCC(N2C(=O)c3ccccc3C2=O)C(=O)N1` (stereo not given), “inactive”.
`CC(=O)CC(=O)Nc1ccccc1C`: the Potency result is “inactive”.
Still for that read-out and setting: the result for `O=C(O)c1ccc2c(c1)C(=O)OC2=O` reads “inactive”.
On to `O=C(O)CCCCCCCCCCC(=O)O`, for which the Potency entry was “inactive”.
On to `COc1ccc(Cl)cc1C(=O)NCCc1ccc(S(=O)(=O)NC(=O)NC2CCCCC2)cc1`, for which the Potency entry is “inactive”.
Still for that read-out and setting: for `O=C(OCCOCCOC(=O)c1ccccc1)c1ccccc1` the value was “inactive”; for `CCCCCC1=CCCC1=O`, “inactive”.
`CCCCCC/C(C=O)=C\c1ccccc1`: the Potency result is “inactive”.
With `Cc1ccc2oc(=O)ccc2c1`, the Potency entry is “inactive”.
Same read-out and setting: the result for `CN(C)CCOCCN(C)C` reads “inactive”; that for `CC(=O)c1ccccc1`, “inactive”; that for `COc1cc(Cc2cnc(N)nc2N)cc(OC)c1OC`, “inactive”.
Same read-out and setting: for `FC(F)(F)c1ccc(Cl)c(Cl)c1` the value was “inactive”.
Still for that read-out and setting: for `O=c1[nH]c(=O)n([C@H]2CCCO2)cc1F` the value was “inactive”.
Consider `NNc1nncc2ccccc12`, for which the Potency is 61.1 µM (active) and the activity change, negative = inhibition was 9.77% [at 18.9 µM].
Regarding `O=c1[nH]c(=O)n([C@H]2C[C@H](O)[C@@H](CO)O2)cc1Br`, the Potency entry was “inactive”.
Still for that read-out and setting: the result for `COc1ccc(Nc2ccccc2)c(C)c1` reads “inactive”.
`Fc1ccc(Br)cc1`: the Potency result is “inactive”.
Turning to `CCCCC(CC)COC(=O)CS` (stereo not given), the Potency result was “inactive”.
Turning to `CCN(CC)CCCC(C)Nc1ccnc2cc(Cl)ccc12` (stereo not given), the activity change, negative = inhibition was 0.105% [at 8.39 µM] and 2.39% [at 18.9 µM].
For the molecule `O=C(O)c1cc(C(=O)O)cc(S(=O)(=O)O)c1`, the Potency entry is “inactive”.
The same measure, in the same setting: for `OCCOCCN1CCN(C2=Nc3ccccc3Sc3ccccc32)CC1` the value was “inactive”; for `C=CCOC(=O)c1ccccc1C(=O)OCC=C`, “inactive”.
Take `Oc1cccc2ccccc12`: the Potency was 28 µM (active) and 43.3 µM (active).
The same measure, in the same setting: the result for `O=S1(=O)CC=CC1` reads “inactive”; that for `CC(C)CC(=O)CC(C)C`, “inactive”.
On the same count and under the same terms, for `CCCSc1ccc2nc(NC(=O)OC)[nH]c2c1` the value was 4.86 µM (active); for `CCOC(=O)NNc1nncc2ccccc12`, “inactive”.
On the same count and under the same terms, the result for `O=C(O)c1ccc(C(=O)O)cc1` reads “inactive”.
Regarding `Cc1ccc(S(N)(=O)=O)cc1`, the Potency entry is “inactive”.
For `CC[C@H](C)C(=O)O[C@H]1C[C@@H](C)C=C2C=C[C@H](C)[C@H](CC[C@@H]3C[C@@H](O)CC(=O)O3)[C@H]21`, the Potency result is “inactive”.
Regarding `CCCC(C)=O`, the Potency entry is “inactive”.
Still for that read-out and setting: for `OCC(CO)(CBr)CBr` the value was “inactive”.
On the same count and under the same terms, for `CC(c1cc2ccccc2s1)N(O)C(N)=O` (stereo not given) the value was “inactive”.
